Experimental data: paper doi:10.1101/2024.03.05.583629

Each sequence was assayed against pT7_6His-AlfaTag-HOXD13 (human, UniProt P35453 263-343) (assay: PADIT-seq). Conditions: dsDNA, one strand shown.
pT7_6His-AlfaTag-HOXD13, sequence (P35453 263-343): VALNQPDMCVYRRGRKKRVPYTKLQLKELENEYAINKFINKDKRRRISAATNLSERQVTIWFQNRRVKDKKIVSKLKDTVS

| Sequence | binding signal [log2FC] |
| --- | --- |
| CTCGAGGATATCAAGATCTGGCCTCGGCTAATTAAAAGGAACCTCTAGCTAGCCGACTCACTATAGGGATAATCGCCCTGAGCAAAGACC | 2.92 ± 0.0818 |
| CTCGAGGATATCAAGATCTGGCCTCGGCTGACTAAAAGGAACCTCTAGCTAGCCGACTCACTATAGGGATAATCGCCCTGAGCAAAGACC | -0.535 ± 0.11 |
| CTCGAGGATATCAAGATCTGGCCTCGGCTTTTTAAATGGAACCTCTAGCTAGCCGACTCACTATAGGGATAATCGCCCTGAGCAAAGACC | 1.81 ± 0.0949 |
| CTCGAGGATATCAAGATCTGGCCTCGGCTTTTTAACCGGAACCTCTAGCTAGCCGACTCACTATAGGGATAATCGCCCTGAGCAAAGACC | 0.739 ± 0.095 |
| CTCGAGGATATCAAGATCTGGCCTCGGCCTTTTACTAGGAACCTCTAGCTAGCCGACTCACTATAGGGATAATCGCCCTGAGCAAAGACC | 3.01 ± 0.0725 |
| CTCGAGGATATCAAGATCTGGCCTCGGCCCGCTAAAAGGAACCTCTAGCTAGCCGACTCACTATAGGGATAATCGCCCTGAGCAAAGACC | -0.398 ± 0.11 |
| CTCGAGGATATCAAGATCTGGCCTCGGCCGCCCAGCCGGAACCTCTAGCTAGCCGACTCACTATAGGGATAATCGCCCTGAGCAAAGACC | -0.832 ± 0.147 |
| CTCGAGGATATCAAGATCTGGCCTCGGCTTTTTAATTGGAACCTCTAGCTAGCCGACTCACTATAGGGATAATCGCCCTGAGCAAAGACC | 2.41 ± 0.0904 |
| CTCGAGGATATCAAGATCTGGCCTCGGCTTTTTAGCTGGAACCTCTAGCTAGCCGACTCACTATAGGGATAATCGCCCTGAGCAAAGACC | -0.298 ± 0.114 |
| CTCGAGGATATCAAGATCTGGCCTCGGCAAGGTAAAAGGAACCTCTAGCTAGCCGACTCACTATAGGGATAATCGCCCTGAGCAAAGACC | -0.357 ± 0.0936 |
| CTCGAGGATATCAAGATCTGGCCTCGGCATTTTAGCCGGAACCTCTAGCTAGCCGACTCACTATAGGGATAATCGCCCTGAGCAAAGACC | -0.535 ± 0.111 |
| CTCGAGGATATCAAGATCTGGCCTCGGCGTTTTAAGGGGAACCTCTAGCTAGCCGACTCACTATAGGGATAATCGCCCTGAGCAAAGACC | 1.67 ± 0.0925 |
| CTCGAGGATATCAAGATCTGGCCTCGGCACCTTAAAAGGAACCTCTAGCTAGCCGACTCACTATAGGGATAATCGCCCTGAGCAAAGACC | 0.52 ± 0.102 |
| CTCGAGGATATCAAGATCTGGCCTCGGCCGCACCCGCGGAACCTCTAGCTAGCCGACTCACTATAGGGATAATCGCCCTGAGCAAAGACC | -1.02 ± 0.126 |
| CTCGAGGATATCAAGATCTGGCCTCGGCCGTCTAAAAGGAACCTCTAGCTAGCCGACTCACTATAGGGATAATCGCCCTGAGCAAAGACC | -0.577 ± 0.117 |
| CTCGAGGATATCAAGATCTGGCCTCGGCAATATAAAAGGAACCTCTAGCTAGCCGACTCACTATAGGGATAATCGCCCTGAGCAAAGACC | 2.41 ± 0.0826 |
| CTCGAGGATATCAAGATCTGGCCTCGGCACGGTAAAAGGAACCTCTAGCTAGCCGACTCACTATAGGGATAATCGCCCTGAGCAAAGACC | 0.528 ± 0.077 |
| CTCGAGGATATCAAGATCTGGCCTCGGCGTTTTAGTTGGAACCTCTAGCTAGCCGACTCACTATAGGGATAATCGCCCTGAGCAAAGACC | 0.145 ± 0.11 |
| CTCGAGGATATCAAGATCTGGCCTCGGCTTTCCACGCGGAACCTCTAGCTAGCCGACTCACTATAGGGATAATCGCCCTGAGCAAAGACC | -0.793 ± 0.11 |

| Sequence | binding signal [log2FC] |
| --- | --- |
| CTCGAGGATATCAAGATCTGGCCTCGGCGCCCTAAAAGGAACCTCTAGCTAGCCGACTCACTATAGGGATAATCGCCCTGAGCAAAGACC | 0.248 ± 0.0833 |
| CTCGAGGATATCAAGATCTGGCCTCGGCCTTTTAACAGGAACCTCTAGCTAGCCGACTCACTATAGGGATAATCGCCCTGAGCAAAGACC | 1.89 ± 0.0877 |
| CTCGAGGATATCAAGATCTGGCCTCGGCTGCATAAAAGGAACCTCTAGCTAGCCGACTCACTATAGGGATAATCGCCCTGAGCAAAGACC | 1.39 ± 0.0891 |
| CTCGAGGATATCAAGATCTGGCCTCGGCTCACCACGCGGAACCTCTAGCTAGCCGACTCACTATAGGGATAATCGCCCTGAGCAAAGACC | -1.05 ± 0.123 |
| CTCGAGGATATCAAGATCTGGCCTCGGCCTTTTAACTGGAACCTCTAGCTAGCCGACTCACTATAGGGATAATCGCCCTGAGCAAAGACC | 1.7 ± 0.0719 |
| CTCGAGGATATCAAGATCTGGCCTCGGCTTTTTAGTAGGAACCTCTAGCTAGCCGACTCACTATAGGGATAATCGCCCTGAGCAAAGACC | 1.62 ± 0.0952 |
| CTCGAGGATATCAAGATCTGGCCTCGGCATTTTATAAGGAACCTCTAGCTAGCCGACTCACTATAGGGATAATCGCCCTGAGCAAAGACC | 3.26 ± 0.0841 |
| CTCGAGGATATCAAGATCTGGCCTCGGCGAGTTAAAAGGAACCTCTAGCTAGCCGACTCACTATAGGGATAATCGCCCTGAGCAAAGACC | 0.985 ± 0.0828 |
| CTCGAGGATATCAAGATCTGGCCTCGGCATTTTACCAGGAACCTCTAGCTAGCCGACTCACTATAGGGATAATCGCCCTGAGCAAAGACC | 0.505 ± 0.0919 |
| CTCGAGGATATCAAGATCTGGCCTCGGCCTTTTACCAGGAACCTCTAGCTAGCCGACTCACTATAGGGATAATCGCCCTGAGCAAAGACC | 0.296 ± 0.0912 |
| CTCGAGGATATCAAGATCTGGCCTCGGCATTTTATGTGGAACCTCTAGCTAGCCGACTCACTATAGGGATAATCGCCCTGAGCAAAGACC | 2.99 ± 0.0772 |
| CTCGAGGATATCAAGATCTGGCCTCGGCTTTATAAAAGGAACCTCTAGCTAGCCGACTCACTATAGGGATAATCGCCCTGAGCAAAGACC | 2.35 ± 0.0828 |
| CTCGAGGATATCAAGATCTGGCCTCGGCAGGGTAAAAGGAACCTCTAGCTAGCCGACTCACTATAGGGATAATCGCCCTGAGCAAAGACC | -0.13 ± 0.081 |
| CTCGAGGATATCAAGATCTGGCCTCGGCAAGATAAAAGGAACCTCTAGCTAGCCGACTCACTATAGGGATAATCGCCCTGAGCAAAGACC | 0.282 ± 0.0917 |
| CTCGAGGATATCAAGATCTGGCCTCGGCGCGTACGCGGGAACCTCTAGCTAGCCGACTCACTATAGGGATAATCGCCCTGAGCAAAGACC | -1.05 ± 0.139 |
| CTCGAGGATATCAAGATCTGGCCTCGGCGTTTTACCGGGAACCTCTAGCTAGCCGACTCACTATAGGGATAATCGCCCTGAGCAAAGACC | 1.01 ± 0.0969 |
| CTCGAGGATATCAAGATCTGGCCTCGGCCTTTTACCGGGAACCTCTAGCTAGCCGACTCACTATAGGGATAATCGCCCTGAGCAAAGACC | 0.698 ± 0.0877 |
| CTCGAGGATATCAAGATCTGGCCTCGGCGCGTTAAAAGGAACCTCTAGCTAGCCGACTCACTATAGGGATAATCGCCCTGAGCAAAGACC | 1.22 ± 0.079 |
| CTCGAGGATATCAAGATCTGGCCTCGGCGTTTTAAATGGAACCTCTAGCTAGCCGACTCACTATAGGGATAATCGCCCTGAGCAAAGACC | 1.63 ± 0.0846 |
